What all share (test): DAPPL (digital affinity profiling via proximity ligation, sequencing); 10 mM Tris-HCl pH 7.5, 50 mM NaCl, 1 mM DTT, 4% glycerol, room temperature, 30 min; GST-TFs on glutathione beads, 16-mer random dsDNA library, 0.1% formaldehyde crosslink after washing; high values mean tight binding
The target in assay [1] is T1, FLI1 (Homo sapiens, UniProt Q01543 1-452).
T1 sequence: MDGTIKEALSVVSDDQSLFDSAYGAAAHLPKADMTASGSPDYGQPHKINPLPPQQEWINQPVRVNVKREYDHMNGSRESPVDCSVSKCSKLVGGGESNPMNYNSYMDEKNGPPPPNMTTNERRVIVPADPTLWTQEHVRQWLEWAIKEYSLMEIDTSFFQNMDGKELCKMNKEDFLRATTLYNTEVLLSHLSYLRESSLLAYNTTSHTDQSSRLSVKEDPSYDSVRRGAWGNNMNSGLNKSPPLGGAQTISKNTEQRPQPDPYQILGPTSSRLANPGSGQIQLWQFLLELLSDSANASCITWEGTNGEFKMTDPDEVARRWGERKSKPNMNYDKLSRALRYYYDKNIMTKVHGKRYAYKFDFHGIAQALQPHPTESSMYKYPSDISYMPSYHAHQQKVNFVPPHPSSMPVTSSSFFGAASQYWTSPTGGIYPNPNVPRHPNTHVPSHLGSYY
To be noted: protein: recombinant; tags: N-terminal GST; dsDNA, one strand shown. A digest of the protocol:
(§1)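 Sequencing on an Illumina NextSeq500 followed washing, crosslinking with 0.1% formaldehyde, proximity ligation (BsaI/T4 ligase, 1 h, 37 °C) and PCR amplification of pools that had been incubated for 30 min at room temperature with 200 nmole of a random double-stranded 16-mer DNA library in Tris/NaCl/DTT/glycerol buffer. Each pool held DNA-barcoded human transcription factors, expressed in yeast as GST fusions and captured on glutathione beads, plus a tag-only sample. Binding signal is a hexamer's read frequency for a factor divided by its frequency in the tag-only sample.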

In assay [2] the target is T2, ELK1 (Homo sapiens, UniProt P19419 1-428).
T2 sequence: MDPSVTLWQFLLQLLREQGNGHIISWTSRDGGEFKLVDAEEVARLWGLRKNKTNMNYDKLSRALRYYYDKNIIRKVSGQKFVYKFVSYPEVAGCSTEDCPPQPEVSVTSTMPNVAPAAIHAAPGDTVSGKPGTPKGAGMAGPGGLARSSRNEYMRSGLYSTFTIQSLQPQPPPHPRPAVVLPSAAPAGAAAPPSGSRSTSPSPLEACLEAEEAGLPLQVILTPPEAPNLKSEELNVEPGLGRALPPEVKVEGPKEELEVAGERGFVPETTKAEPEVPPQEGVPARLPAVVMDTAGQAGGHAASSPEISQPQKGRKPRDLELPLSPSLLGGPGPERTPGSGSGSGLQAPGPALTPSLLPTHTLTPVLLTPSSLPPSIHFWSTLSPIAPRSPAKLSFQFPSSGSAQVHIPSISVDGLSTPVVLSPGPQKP
To be noted: protein: recombinant; tags: N-terminal GST; dsDNA, one strand shown. The procedure, abridged: as §1

Assay [3] has as its target T3, GABPA (Homo sapiens, UniProt Q06546 1-454).
T3 sequence: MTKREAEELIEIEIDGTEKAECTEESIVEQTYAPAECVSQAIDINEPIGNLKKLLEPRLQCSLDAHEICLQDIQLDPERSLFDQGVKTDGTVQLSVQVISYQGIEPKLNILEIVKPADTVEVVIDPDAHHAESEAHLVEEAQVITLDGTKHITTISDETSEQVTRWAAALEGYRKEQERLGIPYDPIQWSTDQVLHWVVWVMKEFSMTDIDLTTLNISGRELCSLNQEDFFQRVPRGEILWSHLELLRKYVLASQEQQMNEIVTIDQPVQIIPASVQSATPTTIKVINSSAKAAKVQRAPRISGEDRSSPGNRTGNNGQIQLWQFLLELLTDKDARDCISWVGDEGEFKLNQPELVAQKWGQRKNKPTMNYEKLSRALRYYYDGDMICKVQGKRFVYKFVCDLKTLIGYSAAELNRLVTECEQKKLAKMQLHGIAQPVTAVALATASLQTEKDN
Conditions: protein: recombinant; tags: N-terminal GST; dsDNA, one strand shown. The procedure, abridged: as §1

Assay [4] has as its target T4, ERG (Homo sapiens, UniProt P11308 1-479).
T4 sequence: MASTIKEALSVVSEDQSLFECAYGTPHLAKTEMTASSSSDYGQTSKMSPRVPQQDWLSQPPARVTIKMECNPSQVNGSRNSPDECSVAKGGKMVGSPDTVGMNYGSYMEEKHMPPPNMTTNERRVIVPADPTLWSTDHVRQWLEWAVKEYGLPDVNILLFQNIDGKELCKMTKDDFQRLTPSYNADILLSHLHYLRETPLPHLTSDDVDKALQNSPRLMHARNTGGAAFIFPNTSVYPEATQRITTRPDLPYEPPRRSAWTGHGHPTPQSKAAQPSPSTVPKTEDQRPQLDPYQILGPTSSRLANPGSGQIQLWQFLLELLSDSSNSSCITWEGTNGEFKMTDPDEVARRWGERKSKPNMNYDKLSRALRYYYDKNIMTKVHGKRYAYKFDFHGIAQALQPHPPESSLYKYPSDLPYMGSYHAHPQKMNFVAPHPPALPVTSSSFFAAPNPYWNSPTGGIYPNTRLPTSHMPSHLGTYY
Conditions: protein: recombinant; tags: N-terminal GST; dsDNA, one strand shown. A digest of the protocol:
as §1

For assay [5], the target named is ELF1 (Homo sapiens, UniProt P32519 1-619). Conditions: protein: recombinant; tags: N-terminal GST; dsDNA, one strand shown. The procedure, abridged:
as §1

Assay [6] addresses T5, EHF (Homo sapiens, UniProt Q9NZC4 1-300).
T5 sequence: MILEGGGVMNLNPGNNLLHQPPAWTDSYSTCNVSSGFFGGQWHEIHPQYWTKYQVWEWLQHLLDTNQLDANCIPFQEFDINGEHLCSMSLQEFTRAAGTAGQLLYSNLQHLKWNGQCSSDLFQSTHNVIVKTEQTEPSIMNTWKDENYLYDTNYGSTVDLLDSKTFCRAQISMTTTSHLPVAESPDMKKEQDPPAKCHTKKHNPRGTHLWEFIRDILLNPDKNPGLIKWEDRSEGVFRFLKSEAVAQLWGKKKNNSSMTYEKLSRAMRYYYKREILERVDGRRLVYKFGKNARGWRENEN
To be noted: protein: recombinant; tags: N-terminal GST; dsDNA, one strand shown. The procedure, abridged:
as §1

For assay [7], the target named is SPI1 (Homo sapiens, UniProt P17947 1-270). To be noted: protein: recombinant; tags: N-terminal GST; dsDNA, one strand shown. The procedure, abridged: as §1
Assay [8] has as its target SPIB (Homo sapiens, UniProt Q01892 1-262). To be noted: protein: recombinant; tags: N-terminal GST; dsDNA, one strand shown. The procedure, abridged: as §1
The target in assay [9] is T6, ELK3 (Homo sapiens, UniProt P41970 1-407).
T6 sequence: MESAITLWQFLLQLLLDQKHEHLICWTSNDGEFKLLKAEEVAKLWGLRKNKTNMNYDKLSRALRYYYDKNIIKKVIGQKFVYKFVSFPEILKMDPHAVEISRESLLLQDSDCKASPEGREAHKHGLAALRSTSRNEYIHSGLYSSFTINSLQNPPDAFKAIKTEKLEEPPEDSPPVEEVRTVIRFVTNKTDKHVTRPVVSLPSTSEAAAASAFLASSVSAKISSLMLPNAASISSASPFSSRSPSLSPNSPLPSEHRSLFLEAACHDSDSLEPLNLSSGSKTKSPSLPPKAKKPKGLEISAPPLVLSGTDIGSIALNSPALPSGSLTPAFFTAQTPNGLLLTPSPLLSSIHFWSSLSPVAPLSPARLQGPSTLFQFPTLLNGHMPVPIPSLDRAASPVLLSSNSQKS
To be noted: protein: recombinant; tags: N-terminal GST; dsDNA, one strand shown. A digest of the protocol:
as §1

Assay [10] concerns the target T7, FEV (Homo sapiens, UniProt Q99581 1-238).
T7 sequence: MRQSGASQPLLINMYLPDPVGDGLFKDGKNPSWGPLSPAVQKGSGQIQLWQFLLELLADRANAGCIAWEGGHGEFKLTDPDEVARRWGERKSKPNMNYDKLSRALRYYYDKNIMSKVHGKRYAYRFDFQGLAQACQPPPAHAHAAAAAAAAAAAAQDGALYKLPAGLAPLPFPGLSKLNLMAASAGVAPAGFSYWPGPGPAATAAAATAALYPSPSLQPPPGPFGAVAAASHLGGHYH
To be noted: protein: recombinant; tags: N-terminal GST; dsDNA, one strand shown. The procedure, abridged: as §1

The target of assay [11] is ETV5 (Homo sapiens, UniProt P41161 1-510). Conditions: protein: recombinant; tags: N-terminal GST; dsDNA, one strand shown. The procedure, abridged:
as §1

The target of assay [12] is HSF1 (Homo sapiens, UniProt Q00613 1-529). Conditions: protein: recombinant; tags: N-terminal GST; chain copies: 3; dsDNA, one strand shown. A digest of the protocol: as §1
In assay [13] the target is T8, SPIC (Homo sapiens, UniProt Q8N5J4 1-248).
T8 sequence: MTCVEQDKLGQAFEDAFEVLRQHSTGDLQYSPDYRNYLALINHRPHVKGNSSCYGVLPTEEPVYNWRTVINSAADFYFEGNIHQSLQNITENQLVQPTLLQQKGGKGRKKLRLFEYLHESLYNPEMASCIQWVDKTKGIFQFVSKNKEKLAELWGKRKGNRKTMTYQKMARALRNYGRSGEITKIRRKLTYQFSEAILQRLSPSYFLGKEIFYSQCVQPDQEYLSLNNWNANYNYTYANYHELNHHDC
To be noted: protein: recombinant; tags: N-terminal GST; dsDNA, one strand shown. The procedure, abridged: as §1

The target of assay [14] is ELF4 (Homo sapiens, UniProt Q99607 1-663). To be noted: protein: recombinant; tags: N-terminal GST; dsDNA, one strand shown. The procedure, abridged:
as §1

In assay [15] the target is T9, ELK4 (Homo sapiens, UniProt P28324-2 1-405).
T9 sequence: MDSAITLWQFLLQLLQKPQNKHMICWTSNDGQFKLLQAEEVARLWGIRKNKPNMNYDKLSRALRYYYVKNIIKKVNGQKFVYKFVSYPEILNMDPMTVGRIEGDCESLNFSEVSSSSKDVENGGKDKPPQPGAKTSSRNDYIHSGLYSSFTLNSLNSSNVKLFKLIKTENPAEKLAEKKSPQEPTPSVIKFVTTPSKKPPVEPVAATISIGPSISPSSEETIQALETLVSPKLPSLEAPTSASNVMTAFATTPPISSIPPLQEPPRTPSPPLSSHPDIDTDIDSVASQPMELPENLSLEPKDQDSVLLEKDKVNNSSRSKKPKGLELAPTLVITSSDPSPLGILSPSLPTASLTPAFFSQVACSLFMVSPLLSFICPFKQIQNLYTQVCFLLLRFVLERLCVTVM
To be noted: protein: recombinant; tags: N-terminal GST; dsDNA, one strand shown. The procedure, abridged: as §1

Assay [16] addresses T10, ETV2 (Homo sapiens, UniProt O00321 1-342).
T10 sequence: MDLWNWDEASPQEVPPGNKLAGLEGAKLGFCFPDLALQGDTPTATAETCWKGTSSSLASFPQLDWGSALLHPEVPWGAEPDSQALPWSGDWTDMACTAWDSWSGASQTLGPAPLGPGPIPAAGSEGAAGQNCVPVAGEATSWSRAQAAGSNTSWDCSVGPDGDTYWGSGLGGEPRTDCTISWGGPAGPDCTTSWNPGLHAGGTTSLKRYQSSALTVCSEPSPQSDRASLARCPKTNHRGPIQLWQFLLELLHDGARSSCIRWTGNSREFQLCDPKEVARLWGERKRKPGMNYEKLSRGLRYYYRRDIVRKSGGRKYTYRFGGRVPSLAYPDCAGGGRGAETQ
Conditions: protein: recombinant; tags: N-terminal GST; dsDNA, one strand shown. A digest of the protocol: as §1

For assay [17], the target named is CRX (Homo sapiens, UniProt O43186 1-299). To be noted: protein: recombinant; tags: N-terminal GST; dsDNA, one strand shown. The procedure, abridged: as §1
The target of assay [18] is ETV1 (Homo sapiens, UniProt P50549 1-477). Conditions: protein: recombinant; tags: N-terminal GST; dsDNA, one strand shown. The procedure, abridged:
as §1

Chain of CRX (O43186 whole entry): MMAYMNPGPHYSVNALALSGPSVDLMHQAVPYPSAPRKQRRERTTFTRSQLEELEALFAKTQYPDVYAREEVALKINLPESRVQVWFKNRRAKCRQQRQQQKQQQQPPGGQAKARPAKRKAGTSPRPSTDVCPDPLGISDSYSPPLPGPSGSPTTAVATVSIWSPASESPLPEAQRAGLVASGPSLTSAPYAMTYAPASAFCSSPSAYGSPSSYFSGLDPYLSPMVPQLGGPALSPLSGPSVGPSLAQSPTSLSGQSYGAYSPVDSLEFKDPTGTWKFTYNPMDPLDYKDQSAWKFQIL
Chain of ELF1 (P32519 whole entry): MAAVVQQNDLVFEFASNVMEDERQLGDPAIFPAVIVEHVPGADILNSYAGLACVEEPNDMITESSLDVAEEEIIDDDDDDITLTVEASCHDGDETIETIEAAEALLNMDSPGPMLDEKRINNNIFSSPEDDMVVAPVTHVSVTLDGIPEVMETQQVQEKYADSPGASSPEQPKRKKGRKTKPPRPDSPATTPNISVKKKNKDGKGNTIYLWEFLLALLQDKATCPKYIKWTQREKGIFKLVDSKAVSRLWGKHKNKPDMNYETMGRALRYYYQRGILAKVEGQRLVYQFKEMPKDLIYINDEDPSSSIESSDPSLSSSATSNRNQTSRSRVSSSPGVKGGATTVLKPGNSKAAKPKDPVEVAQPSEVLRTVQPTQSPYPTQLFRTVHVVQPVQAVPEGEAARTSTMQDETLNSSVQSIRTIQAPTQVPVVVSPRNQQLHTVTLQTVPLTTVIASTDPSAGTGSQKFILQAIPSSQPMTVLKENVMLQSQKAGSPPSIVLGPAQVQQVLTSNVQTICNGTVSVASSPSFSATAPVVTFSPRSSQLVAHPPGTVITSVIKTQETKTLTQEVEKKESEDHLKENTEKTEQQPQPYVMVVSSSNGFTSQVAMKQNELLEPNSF
Chain of HSF1 (Q00613 whole entry): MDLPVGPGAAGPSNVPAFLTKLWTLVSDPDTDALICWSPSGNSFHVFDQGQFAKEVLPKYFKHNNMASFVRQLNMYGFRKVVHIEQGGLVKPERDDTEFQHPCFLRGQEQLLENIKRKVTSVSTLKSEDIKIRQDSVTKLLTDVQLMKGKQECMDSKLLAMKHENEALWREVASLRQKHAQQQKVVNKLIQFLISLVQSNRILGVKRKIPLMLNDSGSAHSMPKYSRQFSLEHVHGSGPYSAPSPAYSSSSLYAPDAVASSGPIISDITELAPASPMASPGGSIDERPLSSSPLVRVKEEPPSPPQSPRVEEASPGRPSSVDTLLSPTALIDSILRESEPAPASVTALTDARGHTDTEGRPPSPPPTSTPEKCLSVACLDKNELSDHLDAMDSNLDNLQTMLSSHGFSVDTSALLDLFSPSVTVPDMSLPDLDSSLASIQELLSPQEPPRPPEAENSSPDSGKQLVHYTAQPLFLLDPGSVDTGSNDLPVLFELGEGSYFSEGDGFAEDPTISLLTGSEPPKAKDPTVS
Chain of ETV1 (P50549 whole entry): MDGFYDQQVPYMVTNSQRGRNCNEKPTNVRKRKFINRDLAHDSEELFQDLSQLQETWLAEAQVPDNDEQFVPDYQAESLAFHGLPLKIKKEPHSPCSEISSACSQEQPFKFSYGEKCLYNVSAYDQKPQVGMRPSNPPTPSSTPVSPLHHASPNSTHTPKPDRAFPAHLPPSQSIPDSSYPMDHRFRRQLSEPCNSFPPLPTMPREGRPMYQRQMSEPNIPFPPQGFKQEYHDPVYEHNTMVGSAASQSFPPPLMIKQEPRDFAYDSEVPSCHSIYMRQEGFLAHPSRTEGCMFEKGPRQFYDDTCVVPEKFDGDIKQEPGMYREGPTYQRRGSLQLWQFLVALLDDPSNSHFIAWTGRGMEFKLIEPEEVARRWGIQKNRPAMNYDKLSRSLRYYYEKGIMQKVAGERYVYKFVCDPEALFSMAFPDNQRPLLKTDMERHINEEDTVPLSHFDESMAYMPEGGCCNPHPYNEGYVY
Chain of SPIB (Q01892 whole entry): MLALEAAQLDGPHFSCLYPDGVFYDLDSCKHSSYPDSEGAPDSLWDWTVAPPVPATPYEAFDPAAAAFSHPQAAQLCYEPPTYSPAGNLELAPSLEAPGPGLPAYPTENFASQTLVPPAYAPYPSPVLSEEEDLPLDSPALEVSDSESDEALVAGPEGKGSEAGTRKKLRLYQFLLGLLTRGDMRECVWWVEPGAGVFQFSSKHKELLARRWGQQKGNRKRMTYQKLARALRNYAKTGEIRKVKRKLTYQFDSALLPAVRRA
Chain of ETV5 (P41161 whole entry): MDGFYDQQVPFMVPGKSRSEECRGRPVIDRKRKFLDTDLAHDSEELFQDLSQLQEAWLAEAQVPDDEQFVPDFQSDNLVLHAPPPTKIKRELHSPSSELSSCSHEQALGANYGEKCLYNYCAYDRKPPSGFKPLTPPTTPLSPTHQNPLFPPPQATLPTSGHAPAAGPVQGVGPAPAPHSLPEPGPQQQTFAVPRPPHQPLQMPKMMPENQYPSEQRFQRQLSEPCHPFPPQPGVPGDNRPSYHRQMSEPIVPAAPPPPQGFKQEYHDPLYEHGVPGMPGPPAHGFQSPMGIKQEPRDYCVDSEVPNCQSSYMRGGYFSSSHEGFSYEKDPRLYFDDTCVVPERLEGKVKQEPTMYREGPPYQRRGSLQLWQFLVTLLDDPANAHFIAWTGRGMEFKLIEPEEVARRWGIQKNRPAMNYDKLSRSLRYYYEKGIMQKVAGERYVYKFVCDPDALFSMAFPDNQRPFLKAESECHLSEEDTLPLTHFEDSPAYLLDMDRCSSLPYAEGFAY
Chain of ELF4 (Q99607 whole entry): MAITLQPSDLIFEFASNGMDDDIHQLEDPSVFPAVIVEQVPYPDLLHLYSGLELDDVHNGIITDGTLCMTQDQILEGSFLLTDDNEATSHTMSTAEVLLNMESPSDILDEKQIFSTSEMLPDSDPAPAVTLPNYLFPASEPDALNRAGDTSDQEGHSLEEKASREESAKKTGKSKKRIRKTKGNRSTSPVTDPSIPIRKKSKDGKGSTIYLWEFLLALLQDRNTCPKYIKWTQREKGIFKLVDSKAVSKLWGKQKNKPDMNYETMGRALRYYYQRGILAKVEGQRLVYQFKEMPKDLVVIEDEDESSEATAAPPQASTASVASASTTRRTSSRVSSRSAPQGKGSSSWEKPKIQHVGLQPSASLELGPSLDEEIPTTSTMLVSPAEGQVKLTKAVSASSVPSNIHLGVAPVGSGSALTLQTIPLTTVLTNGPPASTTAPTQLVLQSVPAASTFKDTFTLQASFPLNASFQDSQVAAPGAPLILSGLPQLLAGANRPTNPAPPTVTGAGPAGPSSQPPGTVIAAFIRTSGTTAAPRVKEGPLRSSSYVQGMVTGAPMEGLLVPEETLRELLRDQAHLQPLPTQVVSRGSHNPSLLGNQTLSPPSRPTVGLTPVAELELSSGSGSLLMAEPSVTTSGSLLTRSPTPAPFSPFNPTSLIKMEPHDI

In the case of TTTGGC, the binding signal was 1.33 fold enrichment (6-mer frequency, TF over GST control) in assay [1]; 1.27 fold enrichment (6-mer frequency, TF over GST control) in assay [2]; 1.25 fold enrichment (6-mer frequency, TF over GST control) in assay [3]; 1.12 fold enrichment (6-mer frequency, TF over GST control) in [4]; 1.27 fold enrichment (6-mer frequency, TF over GST control) in [5]; 1.2 fold enrichment (6-mer frequency, TF over GST control) in [6]. Besides, the binding signal in assay [7] was 1.22 fold enrichment (6-mer frequency, TF over GST control); in assay [8] it was 1.29 fold enrichment (6-mer frequency, TF over GST control); in assay [9], 1.1 fold enrichment (6-mer frequency, TF over GST control); in assay [10], 1.27 fold enrichment (6-mer frequency, TF over GST control); in [11], 1.32 fold enrichment (6-mer frequency, TF over GST control); in assay [12], 1.23 fold enrichment (6-mer frequency, TF over GST control). The binding signal in assay [13] was 1.45 fold enrichment (6-mer frequency, TF over GST control); in [14] it was 1.26 fold enrichment (6-mer frequency, TF over GST control); in [15] it was 1.23 fold enrichment (6-mer frequency, TF over GST control); in [16], 1.31 fold enrichment (6-mer frequency, TF over GST control); in assay [17] it was 1.49 fold enrichment (6-mer frequency, TF over GST control); in [18], 1.22 fold enrichment (6-mer frequency, TF over GST control).

Source of the values: article PMC7862700, “An all-to-all approach to the identification of sequence-specific readers for epigenetic DNA modifications on cytosine”.
